About 79,000 compounds went through this panel and 15% of them were active in at least one assay; those are over-represented in the sample as a whole. Values without a mark were called inactive. Active and inactive are the calls of the source. Cut-off read from the data, not from the text of the source: active = growth inhibition above about 70%; inactive = the rest.
Experiment: NCI Yeast Anticancer Drug Screen. Data for the sgs1 mgt1 strain (AID 161);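 note: 0% = growth of cultures given vehicle only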
Conditions: S. cerevisiae sgs1 mgt1 strain, at 5.0 µM (retest, dose inferred, filed as 0.5), stronger effect = higher value
In short: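 This yeast growth screen uses a strain with defined DNA-repair lesions; compound-treated growth is compared with vehicle-treated growth.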
With `Cc1cccc2c(C(O)CBr)cc(-c3ccc(Cl)cc3)nc12` (stereo not given) the growth inhibition was 3%.
With `CN(C)C[C@H]1CC[C@@H](CN(C)C)C1=O` the growth inhibition was 1%.
Work on `CC1=C(SCCO)C(=O)c2ccccc2C1=O` yielded a growth inhibition of -37%.
With `COC(=O)CCNc1c2ccccc2nc2cccc([N+](=O)[O-])c12` the growth inhibition was 94% (active).
Work on `CC(/C=C/c1ccc2c(c1)OCO2)[N+](=O)[O-]` (stereo not given) yielded a growth inhibition of 62%.
`COC(=O)C1=C(C)NC(C)=C(C(=O)OCCCN2CCC(c3ccccc3)(c3ccccc3)CC2)C1c1cccc([N+](=O)[O-])c1` (stereo not given) showed a growth inhibition of 50%.
In the case of `CCOC(=O)c1cnc2c(C(F)(F)F)cccc2c1N=[N+]=[N-]`, the growth inhibition is reported as 5%.
`O=[N+]([O-])c1cc2no[n+]([O-])c2cc1N1CCCCC1` showed a growth inhibition of 1%.
In the case of `COC(=O)c1ccc(NCC2=CC(=O)C=CC2=O)cc1O`, the growth inhibition is reported as 50%.
With `CCCCCCCCNC(=O)C1=C(C)NC(C)=C(C(=O)NCCCCCCCC)C1` the growth inhibition was -7%.
In the case of `S=C(Nc1ccc(Cl)c(Cl)c1)SCc1ccc2c(c1)OCO2`, the growth inhibition is reported as 77% (active).
Work on `O=S(=O)(CCCl)c1ccccc1Cl` yielded a growth inhibition of -42%.
Molecule `Nc1ccccc1CC(O)C(=O)O` (stereo not given) has a growth inhibition of -6%.
Molecule `CN(C)c1ccc(Sc2ccc3nc(N)nc(N)c3c2)cc1` has a growth inhibition of 29%.
With `CC(C)C1=CCC2C(=C1)CCC1C(C)(C(=O)O)CCCC21C` (stereo not given) (tested in a mixture with another compound) the growth inhibition was 31%.
For `Cc1ccc(S(=O)(=O)Oc2cc(Cl)c(Cl)cc2Cl)cc1`, the growth inhibition was 23%.
Molecule `CSC(=S)Nc1cc(C)ccn1` has a growth inhibition of -11%.
Work on `CC(C)c1cc(C(C)C)c(O)c(C([O-])[O-])c1.CC(C)c1cc(C(C)C)c(O)c(C([O-])[O-])c1.CC(C)c1cc(C(C)C)c(O)c(C([OH2+])[OH2+])c1.CC(C)c1cc(C(C)C)c(O)c(C([OH2+])[OH2+])c1.[Cu+2].[Cu+2].[OH3+].[OH3+]` yielded a growth inhibition of -9%.
With `Cc1cc(I)ccc1N` the growth inhibition was -1%.
Molecule `CC(Br)C(=O)c1ccc2cc(Br)c3ccccc3c2c1` (stereo not given) has a growth inhibition of 2%.
Molecule `O=C(Nc1ccccc1)OCCc1ccc(Cl)c(Cl)c1` has a growth inhibition of 8%.
Molecule `O=Cc1cccc2ccc3ccccc3c12` has a growth inhibition of -56%.
`O=[N+]([O-])CC(SCc1ccccc1)c1ccc2c(c1)OCO2` (stereo not given) gave a growth inhibition of -4%.
In the case of `CC1(Cl)CC(O)C2(CC1Br)C1(C)OC1C1OC1(Br)C2(C)C` (stereo not given), the growth inhibition is reported as 2%.
Molecule `Cc1cc(O)cc(O)c1N=Nc1ccc([N+](=O)[O-])cc1` has a growth inhibition of 3%.
For `CCCCCCCCCCCCCC[N+](C)(CC(=O)[O-])Cc1ccccc1` (stereo not given), the growth inhibition was 13%.
`CC1=NN(c2cccc(Cl)c2)C(=O)C1` showed a growth inhibition of -12%.
In the case of `CC(=O)OCc1ccc(O)c(C=O)c1`, the growth inhibition is reported as 36%.
Molecule `Cc1ccc2ccc3cccc4ccc1c2c34` has a growth inhibition of -3%.
`Cc1nc(-[n+]2nc(-c3ccncc3)nn2-c2ccccc2)sc1C` showed a growth inhibition of 7%.
For `C(CCSC1=NCCN1)CSC1=NCCN1` (tested in a mixture with another compound), the growth inhibition was 73% (active).
Molecule `CCCCCCCCCCC(=O)Cl` has a growth inhibition of -18%.
`COC1C=COC2(C)Oc3c(C)c(O)c4c(c3C2=O)/C(=N/C2CCC(O)OC2C)C=C(NC(=O)/C(C)=C\C(=O)C2CC2C(O)C(C)C(O)C(C)C(OC(C)=O)C1C)C4=O` (stereo not given) showed a growth inhibition of -6%.
In the case of `S=c1[nH]nc(Nc2ccc(Cl)cc2)s1`, the growth inhibition is reported as -61%.
For `O=C1CSC(/C=C/c2ccccc2)N1c1ccc(-c2ccc(-n3c(-c4ccccc4)nc4ccccc4c3=O)cc2)cc1` (stereo not given), the growth inhibition was -1%.
With `O=C1C=CC(=O)N1c1ccc2c(c1)Cc1cc(NC(=O)C(F)(F)F)ccc1-2` the growth inhibition was 71% (active).
For `Brc1ccc(-c2cc3c(cc2C2SCCS2)OCO3)cc1`, the growth inhibition was -18%.
For `Oc1ccc2ccccc2c1C(c1ccc(Cl)cc1)c1c(O)ccc2ccccc12`, the growth inhibition was -2%.
In the case of `C[CH2][Sn]([CH2]C)([O]C(=O)C(OC(C)=O)c1ccccc1)[O]C(=O)C(OC(C)=O)c1ccccc1` (stereo not given), the growth inhibition is reported as 7%.
Molecule `Cc1ccc2ccc(O)cc2c1` has a growth inhibition of 5%.

Same assay, conditions: S. cerevisiae sgs1 mgt1 strain, at 50.0 µM (retest, dose inferred, filed as 5.0), stronger effect = higher value
With `Cc1cccc2c(C(O)CBr)cc(-c3ccc(Cl)cc3)nc12` (stereo not given) the growth inhibition was 95% (active).
For `CN(C)C[C@H]1CC[C@@H](CN(C)C)C1=O`, the growth inhibition was 18%.
In the case of `CC1=C(SCCO)C(=O)c2ccccc2C1=O`, the growth inhibition is reported as 72% (active).
For `COC(=O)CCNc1c2ccccc2nc2cccc([N+](=O)[O-])c12`, the growth inhibition was 98% (active).
With `CC(/C=C/c1ccc2c(c1)OCO2)[N+](=O)[O-]` (stereo not given) the growth inhibition was 98% (active).
For `COC(=O)C1=C(C)NC(C)=C(C(=O)OCCCN2CCC(c3ccccc3)(c3ccccc3)CC2)C1c1cccc([N+](=O)[O-])c1` (stereo not given), the growth inhibition was 98% (active).
In the case of `CCOC(=O)c1cnc2c(C(F)(F)F)cccc2c1N=[N+]=[N-]`, the growth inhibition is reported as 31%.
In the case of `O=[N+]([O-])c1cc2no[n+]([O-])c2cc1N1CCCCC1`, the growth inhibition is reported as -4%.
For `COC(=O)c1ccc(NCC2=CC(=O)C=CC2=O)cc1O`, the growth inhibition was 98% (active).
`CCCCCCCCNC(=O)C1=C(C)NC(C)=C(C(=O)NCCCCCCCC)C1` gave a growth inhibition of 4%.
In the case of `S=C(Nc1ccc(Cl)c(Cl)c1)SCc1ccc2c(c1)OCO2`, the growth inhibition is reported as 98% (active).
With `O=S(=O)(CCCl)c1ccccc1Cl` the growth inhibition was 87% (active).
With `Nc1ccccc1CC(O)C(=O)O` (stereo not given) the growth inhibition was 95% (active).
For `CN(C)c1ccc(Sc2ccc3nc(N)nc(N)c3c2)cc1`, the growth inhibition was 67%.
In the case of `CC(C)C1=CCC2C(=C1)CCC1C(C)(C(=O)O)CCCC21C` (stereo not given) (tested in a mixture with another compound), the growth inhibition is reported as 96% (active).
With `Cc1ccc(S(=O)(=O)Oc2cc(Cl)c(Cl)cc2Cl)cc1` the growth inhibition was 25%.
With `CSC(=S)Nc1cc(C)ccn1` the growth inhibition was 90% (active).
`CC(C)c1cc(C(C)C)c(O)c(C([O-])[O-])c1.CC(C)c1cc(C(C)C)c(O)c(C([O-])[O-])c1.CC(C)c1cc(C(C)C)c(O)c(C([OH2+])[OH2+])c1.CC(C)c1cc(C(C)C)c(O)c(C([OH2+])[OH2+])c1.[Cu+2].[Cu+2].[OH3+].[OH3+]` showed a growth inhibition of 40%.
With `Cc1cc(I)ccc1N` the growth inhibition was 92% (active).
In the case of `CC(Br)C(=O)c1ccc2cc(Br)c3ccccc3c2c1` (stereo not given), the growth inhibition is reported as 76% (active).
`O=C(Nc1ccccc1)OCCc1ccc(Cl)c(Cl)c1` showed a growth inhibition of 54%.
In the case of `O=Cc1cccc2ccc3ccccc3c12`, the growth inhibition is reported as 73% (active).
`O=[N+]([O-])CC(SCc1ccccc1)c1ccc2c(c1)OCO2` (stereo not given) showed a growth inhibition of 46%.
With `CC1(Cl)CC(O)C2(CC1Br)C1(C)OC1C1OC1(Br)C2(C)C` (stereo not given) the growth inhibition was 86% (active).
Molecule `Cc1cc(O)cc(O)c1N=Nc1ccc([N+](=O)[O-])cc1` has a growth inhibition of 25%.
For `CCCCCCCCCCCCCC[N+](C)(CC(=O)[O-])Cc1ccccc1` (stereo not given), the growth inhibition was 99% (active).
For `CC1=NN(c2cccc(Cl)c2)C(=O)C1`, the growth inhibition was 56%.
In the case of `CC(=O)OCc1ccc(O)c(C=O)c1`, the growth inhibition is reported as 89% (active).
Molecule `Cc1ccc2ccc3cccc4ccc1c2c34` has a growth inhibition of 20%.
In the case of `Cc1nc(-[n+]2nc(-c3ccncc3)nn2-c2ccccc2)sc1C`, the growth inhibition is reported as 76% (active).
In the case of `C(CCSC1=NCCN1)CSC1=NCCN1` (tested in a mixture with another compound), the growth inhibition is reported as 99% (active).
Molecule `CCCCCCCCCCC(=O)Cl` has a growth inhibition of 36%.
In the case of `COC1C=COC2(C)Oc3c(C)c(O)c4c(c3C2=O)/C(=N/C2CCC(O)OC2C)C=C(NC(=O)/C(C)=C\C(=O)C2CC2C(O)C(C)C(O)C(C)C(OC(C)=O)C1C)C4=O` (stereo not given), the growth inhibition is reported as 56%.
For `S=c1[nH]nc(Nc2ccc(Cl)cc2)s1`, the growth inhibition was 86% (active).
For `O=C1CSC(/C=C/c2ccccc2)N1c1ccc(-c2ccc(-n3c(-c4ccccc4)nc4ccccc4c3=O)cc2)cc1` (stereo not given), the growth inhibition was 5%.
With `O=C1C=CC(=O)N1c1ccc2c(c1)Cc1cc(NC(=O)C(F)(F)F)ccc1-2` the growth inhibition was 93% (active).
In the case of `Brc1ccc(-c2cc3c(cc2C2SCCS2)OCO3)cc1`, the growth inhibition is reported as 70% (active).
For `Oc1ccc2ccccc2c1C(c1ccc(Cl)cc1)c1c(O)ccc2ccccc12`, the growth inhibition was 94% (active).
`C[CH2][Sn]([CH2]C)([O]C(=O)C(OC(C)=O)c1ccccc1)[O]C(=O)C(OC(C)=O)c1ccccc1` (stereo not given) showed a growth inhibition of 10%.
`Cc1ccc2ccc(O)cc2c1` showed a growth inhibition of 43%.

Reference: PubChem BioAssay (NCI)
